The campaign covered roughly 320,000 compounds. About 9,100 (2.8%) were called active. About 3% were inconclusive and are not listed. Calls come from the whole dose curve; as a rule, active = well fitted activation curve with a large enough effect; inconclusive = small, poorly fitted or top-dose-only effect; inactive = no such curve, though single readings can be large or run the other way. For the sample, actives were picked, then their nearest neighbours and some compounds at random.
experiment: qHTS Assay for Rab9 Promoter Activators; settings: Huh7 Rab9 promoter-luciferase reporter, luminescence, 24 h; series mostly up to 9.22 µM; activation, negative = inhibition: at the top concentration; note: nearly all actives have a fitted effect of over 60% in size; for activation, negative = inhibition: % of control where 0% means no effect
Procedure, shortened: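 Promoter activation is measured as luciferase luminescence in Huh7 cells stably transfected with a Rab9 promoter–luciferase construct, following 24 h compound exposure at 37 °C and 10 min reagent incubation at ambient temperature.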
Potency is the fitted concentration of half-maximal effect.

| SMILES | activation, negative = inhibition | Potency |
| --- | --- | --- |
| CN1CCN(c2ccc(NC(=O)c3cc(Cl)c4c(c3)OCCO4)cc2)CC1 | -0.801% (inactive) |  |
| Cc1c(O)c(C)c2c(c1O)C(=O)C[C@@H](c1ccccc1)O2 | -3.21% (inactive) |  |
| O=C(N/N=C/c1cccc([N+](=O)[O-])c1)C1CC(=O)N(c2ccc(Br)cc2)C1 (configuration not stated) | -3.01% (inactive) |  |
| CCOc1ccc2nc(C(=O)N3CCCC(C)C3)sc2c1 (configuration not stated) |  | 1780 nM (active) |
| Cc1ccc(C)c(NC(=O)CN(C)C(=O)c2ccc3ncsc3c2)c1 | 1.46% (inactive) |  |
| CC1(C)O[C@@H]2[C@H](O1)[C@@H](COS(=O)(=O)O)O[C@H]2n1ccc(=O)[nH]c1=O | 0.343% (inactive) |  |
| CCOC(=O)N1CCC(NC(=O)c2cnn3ccccc23)CC1 | 1.89% (inactive) |  |
| COC(=O)c1ccc(C)c(NC(=O)C2CC(=O)N(C3CCCC(C)C3C)C2)c1 (configuration not stated) | -3.82% (inactive) |  |
| CC(C)CN(Cc1c(O)ccc2c(=O)c(-c3ccccc3)coc12)CC(C)C | 0.55% (inactive) |  |
| CCOc1cc(CNCCN(C)C)c(Cl)cc1OCC(=O)NCCc1ccccc1 | -6.67% (inactive) |  |
| CC(=O)c1ccccc1NC(=O)C1CC(=O)N(c2ccc3c(c2)OCCO3)C1 (configuration not stated) | -0.721% (inactive) |  |
| Cc1ccc(-c2cn3cc([N+](=O)[O-])ccc3n2)cc1 |  | 355 nM (active) |
| CC(C)OC(=O)c1sc2nc3c(cc2c1N)C(=O)CCC3 |  | 3550 nM (active) |
| Cc1ccc(C(=O)OCc2nc(N)nc(Nc3ccccc3C)n2)cc1 | -1.45% (inactive) |  |
| COCCN(Cc1ccccc1)C(=O)Cc1ccc(S(=O)(=O)N2CCOCC2)s1 | -1.26% (inactive) |  |
| COc1ccc(CNC(=O)CN2C(=O)NC3(CCCc4sccc43)C2=O)cc1 (configuration not stated) | 6.95% (inactive) |  |
| CNC(=O)C1CC(=O)N(c2ccc(OCC(=O)Nc3ccccc3C)cc2)C1 (configuration not stated) | 5.32% (inactive) |  |
| CCOc1c(Nc2cccc(Cl)c2)c(=O)c1=O | -5.39% (inactive) |  |
| CN(C)C(CNC(=O)c1cccc(C#N)c1)c1ccco1 (configuration not stated) | -2.23% (inactive) |  |
| Cc1ccc(Cn2c(C)c3cnn(CC(=O)NCc4ccccn4)c(=O)c3c2C)cc1 | -1.35% (inactive) |  |
| Cc1cc(C)nc(N/N=C/c2c(C)oc3ccccc23)n1 | -2.47% (inactive) |  |
| COc1cc(C#Cc2ccc3cc(CCCO)oc(=O)c3c2)cc(OC)c1 | -2.52% (inactive) |  |

| SMILES | activation, negative = inhibition | Potency |
| --- | --- | --- |
| CCOc1ccc(N2C(=O)CSC2=NC#N)cc1 | -2.64% (inactive) |  |
| CCC(=O)Nc1sc(C(=O)Nc2ccccc2)c(C)c1C(=O)OC |  | 891 nM (active) |
| c1ccc2[nH]c(-c3nc4ccccc4[nH]3)nc2c1 |  | 631 nM (active) |
| Cc1ccc2c(CN3CCN(S(=O)(=O)c4ccccc4C(F)(F)F)CC3)cc(=O)oc2c1 | -8.96% (inactive) |  |
| CC(C)c1ccc(NC(=S)NC2CC3C=CC2C3)cc1 (configuration not stated) |  | 2820 nM (active) |
| COC(=O)c1ccc(NC(=O)Nc2ccc(C)cc2)cc1 | 27.4% (inactive) |  |
| O=C(N/N=C/c1c[nH]c2ccccc12)c1cc2ccccc2o1 | -3.56% (inactive) |  |
| CC(=O)c1cccc(S(=O)(=O)N2CCC(n3nnc4cc(F)ccc43)CC2)c1 | -2.95% (inactive) |  |
| COc1ccc(-c2nn(-c3ccccc3)cc2/C=C\C(=O)Nc2ccc(C(=O)O)cc2)cc1 | -2.58% (inactive) |  |
| Cc1ccccc1-c1cc(C(=O)NCC2CC2)n(CC2CC(c3cccnc3)=NO2)n1 (configuration not stated) | -2.34% (inactive) |  |
| O=C(Nc1cccnc1)c1cccc(S(=O)(=O)N2CCCC2)c1 | -2.29% (inactive) |  |
| COc1ccc(S(=O)(=O)N2CCN(C(C)C(=O)Nc3ccc(C(C)C)cc3)CC2)cc1 (configuration not stated) | 1.47% (inactive) |  |
| Cc1nc(-c2ccc(F)cc2)c(CC(=O)N(C)CC(=O)Nc2c(C)cccc2C)s1 | 7.06% (inactive) |  |
| CS(=O)(=O)c1ccc2nc(NC(=O)c3ccc(Cl)nc3)sc2c1 | 10.6% (inactive) |  |
| C(=N\Nc1ccc2ccccc2n1)/c1ccc2c(c1)OCO2 |  | 100 nM (active) |
| COc1ccc(C2Nc3ccccc3C(=O)N2c2ccc(Cl)cc2)cc1Cn1cc([N+](=O)[O-])cn1 (configuration not stated) |  | 2000 nM (active) |
| O=C(N/N=C/c1ccco1)c1ccc(C(=O)N/N=C/c2ccco2)o1 | -1.12% (inactive) |  |
| COc1ccc(CCC(=O)N2CCN(S(=O)(=O)c3ccc(OC)cc3)CC2)cc1 | -3.76% (inactive) |  |
| COc1ccccc1-n1ccnc1SCC(=O)NC(C)(C)C | -2.9% (inactive) |  |
| Cc1cc(C)c(S(=O)(=O)N2CCC(C(=O)OCc3c(C)noc3C)CC2)c(C)c1 | 2.51% (inactive) |  |
| CCSc1nnc(NC(=O)c2ccc(C)cc2)s1 |  | 2240 nM (active) |
| O=C1COc2ccc(C(=O)CSc3ccc(Br)cc3)cc2N1 | 7.8% (inactive) |  |

| SMILES | activation, negative = inhibition | Potency |
| --- | --- | --- |
| O=C(OCC(=O)N1CCN(C(=O)c2ccco2)CC1)c1ccc(Cl)c(Cl)c1 | -2.48% (inactive) |  |
| Cc1cc(NC(=O)CSc2nnc(-c3ccc(Cl)s3)o2)no1 | -1.01% (inactive) |  |
| NS(=O)(=O)c1ccc(CCNC(=O)COC(=O)COc2cccc(C(F)(F)F)c2)cc1 | 0.927% (inactive) |  |
| C/C(CC(=O)Nc1cccc(F)c1)=N\NC(=O)C(=O)NC1CCCCC1 | 0.896% (inactive) |  |
| Cc1ccc(C(=O)NNC2=Nc3cc([N+](=O)[O-])ccc3OC2)cc1 | 1.55% (inactive) |  |
| Cc1ccc(OC(=O)c2c(C)nn(-c3ccccc3)c2C)cc1 |  | 3160 nM (active) |
| COc1cc(OC)cc(C(=O)NNC(=O)CCOc2ccccc2OC)c1 | -1.58% (inactive) |  |
| O=c1oc2ccc(C#CC3(O)CCCCC3)cc2cc1-n1cc(-c2ccsc2)nn1 | -3.91% (inactive) |  |
| CC(=O)c1ccc(N2Cc3ccccc3C2)cc1 |  | 1780 nM (active) |
| O=C(Nc1ccccc1)N1CCC(C(=O)N2CCN(Cc3ccccc3)CC2)CC1 | 7.55% (inactive) |  |
| COc1cccc(-c2nc3cc(C)ccc3o2)c1 |  | 3980 nM (active) |
| Cc1ccccc1NC(=O)C1CCN(C(=O)NC2CCCCC2)CC1 | -3.27% (inactive) |  |
| O=c1c2ccccc2ncn1/N=C/c1ccccc1 |  | 447 nM (active) |
| O=C(NCCc1nnc2ccc(SCC(=O)N3CCOCC3)nn12)c1ccccc1 | -2.16% (inactive) |  |
| Cc1ccc(-n2nc3cc(Cl)c(NC(=O)c4ccco4)cc3n2)cc1 |  | 3550 nM (active) |
| CCOC(=O)/C(C#N)=C/c1ccc(N2CCN(Cc3ccccc3)CC2)cc1 | -0.0089% (inactive) |  |
| Cc1ccc(S(=O)(=O)N2CCCCC2)cc1NC(=O)[C@@H]1CCCN1C(=O)c1cccs1 | -3.33% (inactive) |  |
| O=C1c2ccccc2C(=O)N1Cc1cc(-c2ccccc2Cl)no1 | 0.361% (inactive) |  |
| CC(OC(=O)c1cc2ccccc2o1)C(=O)Nc1ccc(N2CCOCC2)cc1 (configuration not stated) | 4.05% (inactive) |  |
| Cc1ccc(C(=O)c2c(NC(=O)c3ccccc3)sc(C)c2C)cc1 | -0.247% (inactive) |  |
| O=C(c1ccc(F)cc1)n1cc(C(=S)N2CCOCC2)c2ccccc21 | -0.854% (inactive) |  |
| Cc1nnc(NC(=O)/C=C/c2ccco2)s1 | 29.5% (inactive) |  |

| SMILES | activation, negative = inhibition | Potency |
| --- | --- | --- |
| Cc1sc2ncnc(SCC(=O)Nc3ccc(CN4CCCC4)cc3)c2c1C | -3.72% (inactive) |  |
| CS(=O)(=O)c1sc2nc(-c3ccccc3)cc(-c3ccccc3)c2c1N | -6.49% (inactive) |  |
| Cc1ccccc1CSCC(=O)NC(=O)NC(C)(C)C | 7.27% (inactive) |  |
| CN(CC(=O)NCC(c1ccccc1)N1CCCC1)S(=O)(=O)c1ccc(Cl)cc1 (configuration not stated) | -1.75% (inactive) |  |
| c1csc(-c2cn3c(n2)SCC3)c1 | 29.1% (inactive) |  |
| CCOC(=O)N1CCC(NC(=O)CCc2ccccc2)CC1 | 4.41% (inactive) |  |
| CC(C)c1ccc(Nc2nnc(SCC(=O)c3nnc(-c4ccccc4)o3)s2)cc1 |  | 4470 nM (active) |
| Cc1ccc2sc(NNC(=O)c3ccc4c(c3)OCCO4)nc2c1C | -6.32% (inactive) |  |
| Cc1ccc(Nc2nc(N)nc(CSc3nnc(C)s3)n2)cc1 |  | 4470 nM (active) |
| O=C(Nc1ccc(NC(=O)c2ccccc2F)cc1)c1ccccc1F | 3.15% (inactive) |  |
| O=C(/C=C/c1ccco1)NC(=S)Nc1ccccc1Br | -1.03% (inactive) |  |
| O=C(O)c1cccc(NC(=S)N/N=C/c2c[nH]c3ccccc23)c1 |  | 3550 nM (active) |
| O=C(Nc1cccc(C(=O)NC2CC2)c1)c1ccc(F)c(S(=O)(=O)N2CCOCC2)c1 | 1.23% (inactive) |  |
| COC(=O)c1cc2c(ccn2C)n1C | -7.96% (inactive) |  |
| O=C(CNC(=O)c1ccc2ccccc2c1)Nc1ncccc1O | 10.7% (inactive) |  |
| O=C(Nc1ccon1)c1sc2ccccc2c1Cl |  | 3160 nM (active) |
| O=C(NC1CCCCCC1)C1CCN(C(=O)c2ccc(Cl)cc2)CC1 | -5.39% (inactive) |  |
| O=C(Nc1cccc([N+](=O)[O-])c1)c1ccc2c(c1)OCO2 | 25.9% (inactive) |  |
| Cc1ccc(C)c(C(=O)COC(=O)Cn2[nH]c(=O)c3ccccc3c2=O)c1 | 0.526% (inactive) |  |
| Cc1onc(-c2ccccc2)c1C(=O)N1CCN(S(=O)(=O)c2ccccc2C(F)(F)F)CC1 | 1.61% (inactive) |  |
| c1ccc(CCc2nc(-c3ccncc3)no2)cc1 | 5.11% (inactive) |  |
| COc1cc(C(=O)Nc2ncccc2C)ccc1OCC(=O)N1CCOCC1 | 2.4% (inactive) |  |

| SMILES | activation, negative = inhibition | Potency |
| --- | --- | --- |
| COc1cccc(OCC(=O)Nc2ccccc2C(N)=O)c1 |  | 2820 nM (active) |
| CC(=O)c1c(C)[nH]c(C(=O)N2CCN(S(=O)(=O)c3ccc(F)c(F)c3)CC2)c1C | 0.546% (inactive) |  |
| COc1cc(/C=N/N2CCN(c3ccccc3)CC2)ccc1OC(C)=O | -1.62% (inactive) |  |
| CSc1ccc(C#N)cc1NC(=O)c1cccc(Cl)c1 | -1.51% (inactive) |  |
| CCn1c(SCC(=O)NCC2CCCO2)nc2ccccc21 (configuration not stated) | -4.36% (inactive) |  |
| COc1ccc(C2Nc3ccccc3C(=O)N2c2ccc(F)cc2)cc1Cn1nnc2ccccc21 (configuration not stated) | 16.4% (inactive) |  |
| CCN(CC)S(=O)(=O)c1ccc(OC)c(NC(=O)CCc2c(C)noc2C)c1 | -12.1% (inactive) |  |
| CCCc1nc2oc3c(=O)[nH]cnc3c2c2c1COC(C)(C)C2 | -1.12% (inactive) |  |
| Cc1nn(Cc2ccccc2)c(C)c1C(=O)NCCCN1CCCC1=O | -2.83% (inactive) |  |
| Cc1ccc(OCC(=O)Nc2ccc(-c3nnc(-c4ccco4)o3)cc2)cc1 |  | 2820 nM (active) |
| Cc1ccc(-c2noc(CSc3nnc(-c4cccs4)n3C)n2)cc1 | 5.25% (inactive) |  |
| COc1ccccc1CNC(=O)COC(=O)CNS(=O)(=O)c1ccc(NC(C)=O)cc1 | -1.72% (inactive) |  |
| CC(=O)c1ccc2c(c1)OCCOCCOc1ccc(C(C)=O)cc1OCCOCCO2 | 0.828% (inactive) |  |
| Nc1cccc(CCc2nc3ccccc3[nH]2)c1 | 3.01% (inactive) |  |
| COc1ccc(CN2CCN(C(=O)c3cc(C4CC4)nn3-c3ccccc3)CC2)cc1F | 15.7% (inactive) |  |
| COc1cc(SC)ccc1C(=O)Nc1cc(C)ccn1 |  | 3550 nM (active) |
| O=C(NCCCN1CCOCC1)c1cc(-c2cccc(O)c2)on1 | -6.12% (inactive) |  |
| Cc1cccc(C(=O)NCC(=O)OCC(=O)N(C)CC(=O)Nc2ccccc2Cl)c1 | 0.684% (inactive) |  |
| O=C(Nc1cccc(Cl)c1N1CCOCC1)c1ccc2c(c1)OCCO2 | -2.62% (inactive) |  |

From PubChem BioAssay AID485297 (National Center for Advancing Translational Sciences (NCATS), 2010)
